The full list was thinned out, with hits kept by preference.
SARS PLpro yeast = blocks SARS-CoV papain-like protease in a yeast assay | actives 0.19% (n = 330,000) | Potency, µM (doses to about 32.9 µM), without a hit: at the highest dose activity, positive = growth rescue, actives largely listed as activators | S. cerevisiae expressing SARS-CoV PLpro, growth rescue; calls by dose curve; further: potency means the concentration at half of the fitted maximal effect; 0% is about no effect; nearly all actives have a fitted effect of over 55% in size
Shiga inhibitor = Shiga toxin inhibition. inhibition, % at 38.7 µM. Vero cells, Shiga toxin protein synthesis inhibition reporter. actives 9.2% (n = 290,000); in the data active means inhibition mostly above about 28%, no sharp cut-off; inactive means mostly below about 43%; further: 0% is about no effect
AMA1-RON2 inh = disrupts binding of P. falciparum AMA1 to RON2; AlphaScreen AMA1-biotinylated RON2 peptide binding; Potency, µM (top dose mostly 58.2 µM), for the others: at the top dose activity change, negative = inhibition, hits mostly inhibitors; actives 0.2% (n = 360,000); AID 720542;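 further: potency means the concentration at half of the fitted maximal effect; 0% = vehicle wells and -100% = peptide control; nearly all actives have a fitted effect of over 45% in size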
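AMA1 (3D7) with his tag at 25 nM final met compounds first, then biotinylated RON2 peptide at 25 nM; detection used donor plus acceptor beads, 10 µg/mL apiece, read by AlphaScreen after 30 min at room temperature.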
AmpC detergent = inhibitors of E. coli AmpC beta-lactamase with detergent | P00811 | AmpC hydrolysis of nitrocefin, absorbance 480 nm, 0.01% Triton | Potency, µM (highest dose often 114 µM), inactives show top-dose activity change, negative = inhibition, most hits filed as inhibitors | actives 0.041% (n = 370,000);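 further: potency means the concentration at half of the fitted maximal effect; 0% = no-compound wells and -100% = no-enzyme wells; nearly all actives have a fitted effect of over 25% in size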
Target sequence (P00811 whole entry, looked up): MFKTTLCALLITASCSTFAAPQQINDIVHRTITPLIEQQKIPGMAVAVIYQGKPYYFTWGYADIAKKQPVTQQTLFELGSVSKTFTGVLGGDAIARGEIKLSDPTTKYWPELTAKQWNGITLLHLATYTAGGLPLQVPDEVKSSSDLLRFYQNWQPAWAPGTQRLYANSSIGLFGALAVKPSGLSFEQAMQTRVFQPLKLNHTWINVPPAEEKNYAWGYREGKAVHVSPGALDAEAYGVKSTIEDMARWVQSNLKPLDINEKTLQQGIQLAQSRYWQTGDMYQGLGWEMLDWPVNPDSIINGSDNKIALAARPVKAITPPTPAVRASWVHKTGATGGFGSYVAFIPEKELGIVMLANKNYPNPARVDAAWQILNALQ
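20 mM phosphate pH 7.0 + 0.01% (detergent screen) or 0.0001% Triton X-100; 5.3 nM AmpC reagent; cpd preinc 15 min RT; nitrocefin (800 uM stock) to start; A480 q20 s × 4 min; Activity was normalised to no-enzyme and no-compound control wells.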
AmpC no deterg = blocks E. coli AmpC beta-lactamase in detergent-free assay. Potency, µM (top dose mostly 57.1 µM), without a hit: at the highest dose activity change, negative = inhibition, hits mostly inhibitors. AID 485341. actives 0.52% (n = 330,000). AmpC nitrocefin hydrolysis, absorbance 480 nm, 0.0001% Triton. P00811;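 further: potency means the concentration at half of the fitted maximal effect; plate controls were no compound for no effect and no enzyme for full effect; nearly all actives have a fitted effect of over 20% in size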
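20 mM phosphate pH 7.0 + 0.01% (detergent screen) or 0.0001% Triton X-100; 5.3 nM AmpC reagent; cpd preinc 15 min RT; nitrocefin (800 uM stock) to start; A480 q20 s × 4 min; Activity was normalised to no-enzyme and no-compound control wells.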
CHX counter = counter-screen for Shiga toxin inhibitors: cycloheximide protein synthesis inhibition. cell reporter, cycloheximide protein synthesis inhibition counterscreen. max response, %. actives 12% (n = 300,000); in the data active means max response mostly above about 13%, no sharp cut-off; inactive means mostly below about 14%; further: read at 38.3 µM for the half of the compounds with a filed dose; 0% is about no effect
* marks the source's active call; other numbers are inactive results; ? = inconclusive; nt = not tested or not shown; [ ] = remark or other dose. Unless noted, the call rests on the fitted dose curve; in most records, active means well fitted curve in the direction sought with a large enough effect; inconclusive means small, poorly fitted or top-dose-only effect, or another doubt; inactive means no such curve, though single readings can be large; an effect the other way counts as inactive or inconclusive.

SMILES | SARS PLpro yeast | Shiga inhibitor | AMA1-RON2 inh | AmpC detergent | AmpC no deterg | CHX counter
CC(=O)N1c2ccc(S(=O)(=O)NCC3CCC(C(=O)Nc4ccc(C)cn4)CC3)cc2CC1C (stereo not drawn) | -1% | -2 | -6% | 2% | 45% | -2
O=C(NNC(=O)c1cc(OCC(F)(F)F)ccc1OCC(F)(F)F)c1cccc(C(F)(F)F)c1 | -2% | 56* | 35% | -1% | -9% | 20*
CC1(C)CC(=O)C(N=Nc2cc(S(=O)(=O)N3CCOCC3)ccc2Cl)=C(O)C1 | -1% | 3 | -1% | -2% | 53% | -1
CN1CCN(c2nc3c(c(=O)[nH]c(=O)n3C)n2CC(N)=O)CC1 | 2% | 1 | -5% | ? | -1% | -5
O=C(O)c1cc(-c2ccc(Cl)s2)nc2ccccc12 | -3% | 54* | 9% | -8% | -20% | 14
COc1cc(NC(=O)CN(c2cc(C)cc(C)c2)S(=O)(=O)c2c(C)[nH]c(=O)[nH]c2=O)cc(OC)c1 | 2% | -6 | -20% | 3% | -25% | -2
CCN(CC)c1ccc(/C=N/NC(=O)c2ccoc2C)c(O)c1 | 15% | 93* | 57% | -2% | -32% | 27*
CCCCc1ccc(-c2ccc(Br)cc2O)nc1 | -7% | 86* | 39% | -12% | -14% | 49*
Cc1ccc(NC(=O)Cc2ccc(F)cc2)cc1 | 0% | 13 | -1% | 2% | -31% | 21*
COc1ccc2[nH]c(C(=O)Nc3ccc(C)c(F)c3)cc2c1 | 0% | 69* | 4% | -2% | -26% | 36*
O=C(O)c1cccc(NC(=O)c2cccc(S(=O)(=O)N3CCCCC3)c2)c1 | -3% | 5 | 1% | -8% | -18% | -3
CC(=O)Nc1cccc(NC(=O)c2oc3ccccc3c2C)c1 | -13% | 100* | nt | -1% | 0% | 48*
CC(=O)Nc1sc(N/N=C\c2ccccc2F)nc1-c1cccs1 | 2% | 62* | -15% | -1% | -42% | 38*
CC(=O)N1CCc2[nH]c3ccccc3c2C1 | 2% | 20 | -7% | ? | -5% | -2
O=C(Nc1ccccc1)c1cnc2ccccc2n1 | -1% | 60* | 11% | -7% | -8% | 40*
Cc1cc(C)cc(NC(=O)c2nnn(Cc3cc(C)ccc3C)c2N)c1 | -8% | 14 | -1% | ? | -10% | -3
COc1ccc(C(=O)Sc2nncc3ccccc23)cc1 | -2% | 37 | -12% | ? | -5%[11.4 µM] | 20*
O=C(Oc1ccccc1/C=C\C(=O)c1cc2ccccc2o1)c1cccc(F)c1 | -7% | 41* | -19% | ? | -13% | 37*
O=C(O)c1ccccc1NN=C1CCCCC1 | -1% | 110* | 63% | 11% | -22% | 57*
Cc1ccc(-c2nnc(Cc3ccc(Cl)cc3)o2)cc1 | -4% | 39 | 25% | ? | 0% | 29
O=C(c1ccc(-c2ccccc2)cc1)N1CCC(C(=O)N2CCCC2)CC1 | 3% | -15 | 2% | -2% | 85% | 5
O=C(OC1CCCCC1)c1cc2ccccc2oc1=O | -1% | 79* | -14% | -1% | -21% | 43*
CCc1nnc(NC(=O)Nc2ccc(Cl)cc2)s1 | 1% | 52* | -2% | 1% | -31% | 25*
O=C(CCCc1ccccc1)c1ccc2c(c1)OCCO2 | -19% | -17 | 86% | -2% | -25% | -9
Cc1cccc(NC(=S)NCc2cccs2)c1C | ? | -13 | 5% | 3% | -23% | 22*
SMILES | SARS PLpro yeast | Shiga inhibitor | AMA1-RON2 inh | AmpC detergent | AmpC no deterg | CHX counter
Cc1c(Cc2ccccc2)c(=O)oc2cc(OCC(=O)c3ccccc3)ccc12 | 20% | -7 | 6% | 3% | -25% | -7
Cc1ccc(C(=O)N2CCN(S(=O)(=O)N3CCCCCC3)CC2)cc1 | 2% | -8 | 5% | -2% | 10% | -4
O=c1c2ccccc2sn1-c1ccc(S(=O)(=O)N2CCCCC2)cc1 | nt | nt | -1% | nt | nt | nt
O=C(NC1=NCCS1)c1ccc(N2CCCC2=O)cc1 | 1% | 16 | 9% | ? | -5%[11.4 µM] | 11
CCOC(=O)c1[nH]c2ccc(OC)cc2c1C | 0% | 73* | -2% | 3% | -16% | 29*
Cc1cc(C)n(-c2nc(NCC(C)O)c3c4c(sc3n2)CCCC4)n1 (stereo not drawn) | -3% | 32 | -3% | -1% | 182% | 16*
Cc1ccc(C(=O)Nc2nnc(Cc3ccccc3)s2)cc1 | 0% | -3 | 3% | -1% | -18% | 2
CC(O)C(O)C(O)C(O)/C=N/NC(=O)c1ccccc1 (stereo not drawn) | 9% | 86* | 76% | -1% | -13% | 38*
Clc1ccc(-n2nnc(-c3nccs3)n2)cc1Cl | -5% | 74* | 13% | 4% | -31% | 29*
COc1ccc(S(=O)(=O)N2CCN(C3CCCC(C)C3)CC2)cc1 (stereo not drawn) | -3% | -3 | -26% | -12% | 36% | -2
CCc1nc(SCC(=O)NCc2ccc(F)cc2)c2c(=O)n(C)c(=O)n(C)c2n1 | ? | 2 | -4% | ? | 2.5µM* | -1
O=C(CCC1CCCCC1)Nc1nccs1 | 8% | 77* | 0% | 1% | -21% | 29*
Cc1ccc(C)c(CN2C(=O)C3(c4ccccc42)N(c2cccc(C(F)(F)F)c2)C(=O)CS3(=O)=O)c1 (stereo not drawn) | nt | nt | nt | 20% | nt | nt
Cc1ccc(N=C(c2cccs2)N2CCOCC2)cc1 | -1% | 59* | 9% | 2% | -9% | 15*
CCc1cc2c(=O)c(-c3nc(C)cs3)coc2cc1O | -1% | 38* | -5% | 5% | -10% | 34*
CCC(=O)NCCc1nc2cc(NC(=O)c3cccc(Br)c3)ccc2n1C | nt | nt | nt | 4% | nt | nt
O=C1CN(C(=O)c2ccc(Cl)c(S(=O)(=O)N3CCc4ccccc43)c2)c2ccccc2N1 | 0% | -5 | -9% | ? | -38% | -5
C=CCNc1sc(C(=O)C2CC2)c(N)c1C#N | -2% | 1 | 5% | -5% | -14% | 5
COc1cccc(C(=O)NNC(=O)Cc2cccs2)c1 | 0% | -10 | 29% | -1% | -12% | -3
Nc1c2c(nc3c1CCC3)CCCC2 | 4% | -5 | nt | -1% | -10% | -4
COc1ccc(Nc2nc(N(C)c3ccccc3)nc(N)c2[N+](=O)[O-])cc1 | 5% | -3 | 0% | -9% | -22% | -4
O=C(N/N=C/c1ccccn1)c1sc2ccccc2c1Cl | -6% | 89* | 56% | 3% | -11% | 44*
O=C(c1cc([N+](=O)[O-])cc([N+](=O)[O-])c1)N1CCOCC1 | -11% | -9 | 8% | 0% | -17% | -8

Compound activity from PubChem.
